From PubChem BioAssay AID1852 (Sanford-Burnham Center for Chemical Genomics, 2009)
The campaign covered roughly 2,500 compounds. About 1,100 (44%) were called active.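 Rule for the calls: active = inhibition above 50% at 4 µM in the single-point screen; inactive = inhibition of 50% or less.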 So high a share suggests a set chosen from earlier hits. Some of the results follow.

Experiment: blockers of TNF-a NF-kB luciferase induction – cell-based, HEK293T NF-kB-Luc, luminescence, selectivity assay for NOD1/NOD2 signaling inhibitor project, primary screen (AID 1852)
Settings: TNF-a induced, 14 h, at 4 µM, hits give high values

| SMILES | inhibition |
| --- | --- |
| Cc1onc(-c2ccccc2Cl)c1C(=O)Nc1nnc(-c2ccc(Br)cc2)s1 | -22.4% (inactive) |
| CCC(C)Cn1c(C(C)C)nc2ccccc21 (configuration not stated) | -3% (inactive) |
| Cc1ccc(NC(=O)CSc2nn(-c3ccccc3)c(=S)s2)cc1S(=O)(=O)N(C)C | 72.3% (active) |
| COc1ccc(C(=O)Nc2ccc(-c3ccc(C)o3)cc2)cc1S(=O)(=O)N1CCOCC1 | 66.1% (active) |
| Cc1ccc(NC(=O)c2ccccc2NS(=O)(=O)c2ccc(F)cc2)cc1S(=O)(=O)N1CCCCC1 | 81.2% (active) |
| CCOc1ccc(NC(=O)Nc2nc(SCC)ns2)cc1 | 12.2% (inactive) |
| CC(C)(C)C1C/C(=C/c2ccccn2)C(=O)/C(=C/c2ccccn2)C1 (configuration not stated) | 103% (active) |
| Cc1nc(N2CCN(c3ccccn3)CC2)c2c(C)c(C(=O)N3CCN(c4ccc(F)cc4)CC3)sc2n1 | -51.2% (inactive) |
| CC1Cc2ccccc2N1C(=S)NC(=O)c1cccc(Br)c1 (configuration not stated) | 103% (active) |
| O=C(O)c1ccc(N/N=C/c2ccc(OC(=O)c3ccccc3Cl)cc2)cc1 | 7.7% (inactive) |
| CC1CCc2sc3ncnc(N4CCOCC4)c3c2C1 (configuration not stated) | 29.3% (inactive) |
| Clc1ccc(CSc2nnc(-c3ccncc3)o2)cc1 | 60.2% (active) |
| Cc1ccc(NC(=O)c2cnc(N3CCN(c4ccccn4)CC3)c3ccccc23)c(Br)c1 | 99.8% (active) |
| COc1ccc2cc3c(N)nn(C(=O)c4cccc([N+](=O)[O-])c4)c3nc2c1 | 65.4% (active) |
| O=C(CSc1nc2ccccc2c(=O)[nH]1)Nc1ccccc1C(F)(F)F | 21.5% (inactive) |
| Cc1c(NS(=O)(=O)c2ccc3c(c2)OCCO3)cccc1-c1nc2cccnc2s1 | 48.1% (inactive) |
| O=C(Nc1nnc(-c2ccc(F)cc2)o1)c1cccc([N+](=O)[O-])c1 | 89.2% (active) |
| COc1ccc(C2=Nn3c(nnc3-c3ccncc3)SC2)cc1 | 70.4% (active) |
| COc1ccc(CN(C)Cc2nc(Cc3cccc(F)c3)no2)c2cccnc12 | 48.3% (inactive) |
| COc1ccc(C(=O)N/N=C/c2ccc(OC(=O)c3cccc4ccccc34)c([N+](=O)[O-])c2)cc1 | 41.6% (inactive) |
| CCOC(=O)N1CCN(C(=O)c2ccc(Oc3ccc([N+](=O)[O-])cc3)cc2)CC1 | -11.6% (inactive) |

| SMILES | inhibition |
| --- | --- |
| O=C(Cc1cccs1)N/N=C\c1ccc([N+](=O)[O-])s1 | 49.1% (inactive) |
| CC1C/C(=C/c2ccncc2)C(=O)/C(=C/c2ccncc2)C1 (configuration not stated) | 106% (active) |
| O=[N+]([O-])c1cc(Cl)c(O)c2ncccc12 | 102% (active) |
| Cc1c(C(=O)N2CCN(c3ccc(F)cc3)CC2)sc2ncnc(N3CCN(c4ccccn4)CC3)c12 | 15.6% (inactive) |
| O=C(Nc1ccc(N2CCN(C(=O)c3ccccc3)CC2)cc1)c1ccc([N+](=O)[O-])o1 | 25.2% (inactive) |
| COc1ccc(-n2nc3c(c2NC(=O)CCl)CSC3)cc1 | -4.5% (inactive) |
| COc1cc(C)ccc1OCCCOc1ccccc1Cl | 90.6% (active) |
| Cc1ccc(-n2[nH]c3c4c(ccc3c2=O)C(=O)c2ccccc2C4=O)cc1 | 99.4% (active) |
| Cc1ccc(/C=C2\SC(=S)N(CCCC(=O)NNC(=O)c3ccccc3O)C2=O)cc1 | 67.9% (active) |
| Cn1c(=O)c2c(nc(NCc3ccco3)n2C/C=C/c2ccccc2)n(C)c1=O | 78.2% (active) |
| O=C(OCn1ncc(Cl)c(Cl)c1=O)c1cccc(C(F)(F)F)c1 | 43% (inactive) |
| C/C(=N\NC(=O)C1COc2ccccc2O1)c1ccccn1 (configuration not stated) | 83.2% (active) |
| CC(=O)NC(c1ccc(Cl)cc1Cl)c1ccc2cccnc2c1O (configuration not stated) | 15.6% (inactive) |
| Cc1ccc(NS(=O)(=O)c2ccc(C(=O)N3CCN(c4ncccn4)CC3)cc2)cc1 | 61.5% (active) |
| C=CCn1c(O)c(N=NC(=S)Nc2cccc(OC)c2)c2ccccc21 | 12% (inactive) |
| CCn1c(/C=C/c2cc(Br)ccc2O)nc2ccccc2c1=O | -6.3% (inactive) |
| S=C(NCCc1ccccc1)Nc1cccc2cnccc12 | 69.1% (active) |
| CC(C)c1ccc(-n2c(-c3ccccc3)c[n+]3c2CCc2ccccc2-3)cc1 | 86% (active) |
| CC(=O)c1cn(CCOc2ccccc2C)c2ccccc12 | 46.6% (inactive) |
| O=C1/C(=C\c2cccc([N+](=O)[O-])c2O)SC(=S)N1Cc1ccccc1 | 14.2% (inactive) |
| O=C(N/N=C/c1c(O)ccc2ccccc12)c1ccc(Br)o1 | 34.2% (inactive) |

| SMILES | inhibition |
| --- | --- |
| C=CCN(C(=O)CCc1ccccc1OC)c1nc(-c2ccc(S(C)(=O)=O)cc2)cs1 | -10.1% (inactive) |
| COc1ccc(S(=O)(=O)/N=C2\C=C(Nc3ccc(O)cc3)C(=O)c3ccccc32)cc1 | 101% (active) |
| CC(C)(C)c1ccc(C(=O)O/N=C(\N)c2ccccc2)cc1 | 51% (active) |
| COc1ccc(NC(=O)CN2CCc3ccccc3C2)c([N+](=O)[O-])c1 | -10.5% (inactive) |
| Cc1ccc(NS(=O)(=O)c2cc([N+](=O)[O-])ccc2NNC(=S)Nc2cc(C)ccc2C)c(C)c1 | 77.3% (active) |
| O=C(Nc1nc2cc3c(cc2s1)OCCO3)c1ccco1 | -31% (inactive) |
| O=[N+]([O-])c1ccc(NC(=S)NCCc2ccc(Cl)cc2)cc1 | 87.9% (active) |
| COc1ccc(C2=Nn3c([n+](C)c4ccccc43)SC2)cc1 | 32.8% (inactive) |
| Cc1[nH]n(-c2ncc(-c3ccccc3)s2)c(=O)c1C(c1ccc(Cl)cc1)C(C#N)C#N (configuration not stated) | 28.2% (inactive) |
| Cc1cccc(Nc2nc(N)nc(CCl)n2)c1C | 18.1% (inactive) |
| CCC(C)N(CC(=O)Nc1cccc(C)c1C)C(=O)CCl (configuration not stated) | 85.8% (active) |
| O=C(OCC(=O)N1CCOCC1)c1ccccc1Br | 0.9% (inactive) |
| CN(Cc1ccccc1)C(=S)NC(=O)c1ccc(-c2ccccc2)cc1 | 105% (active) |
| CC(C)(C)OC(=O)NCC(=O)Oc1cc2oc(=O)cc(-c3ccccc3)c2cc1Cl | 58% (active) |
| Cc1ccc(-n2[nH]c(C)c(/C=N/Nc3ccc([N+](=O)[O-])cc3[N+](=O)[O-])c2=O)cc1C | 83.2% (active) |
| COc1cc(/C=C/c2ccc3cccc(O)c3n2)cc(Cl)c1OC | -19.5% (inactive) |
| CCOC(=O)c1sc(NC(=O)CSc2n[nH]c(-c3ccncc3)n2)c(C#N)c1C | 26.6% (inactive) |
| Cc1[nH]c(=O)c(C(=O)/C=C/c2ccccc2F)c2c1CCCC2 | 97.7% (active) |
| O=C(NCc1cccnc1)/C(=C\c1ccc(-c2cccc(Cl)c2)o1)S(=O)(=O)c1ccccc1 | 91.5% (active) |
| Cc1ccc(NC(=O)c2ccccc2NS(=O)(=O)c2ccc(Cl)s2)cc1S(=O)(=O)N1CCOCC1 | 84.3% (active) |
